Screens from PubChem.
GALK inh = galactokinase (human) inhibition; P51570; Purified GALK, Kinase-Glo residual ATP luminescence; Potency, µM (series often up to 57.5 µM), without a hit: top-dose activity change, negative = inhibition, usual class: inhibitors; actives 0.007% (n = 270,000); AID 1868; also: potency is read from the fitted curve at half-maximal effect
Target sequence (P51570 whole entry, looked up): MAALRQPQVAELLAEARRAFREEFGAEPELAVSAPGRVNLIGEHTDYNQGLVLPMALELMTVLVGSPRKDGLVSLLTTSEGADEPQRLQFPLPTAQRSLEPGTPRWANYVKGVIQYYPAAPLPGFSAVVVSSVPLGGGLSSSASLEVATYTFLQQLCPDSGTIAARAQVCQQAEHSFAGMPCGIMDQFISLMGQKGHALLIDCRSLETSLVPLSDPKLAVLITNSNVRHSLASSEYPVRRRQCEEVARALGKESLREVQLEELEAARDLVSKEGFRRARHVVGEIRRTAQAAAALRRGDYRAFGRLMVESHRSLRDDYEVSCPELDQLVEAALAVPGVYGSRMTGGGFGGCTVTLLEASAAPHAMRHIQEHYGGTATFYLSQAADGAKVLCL
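Galactose (100 uM) and ATP (35 uM) were turned over by 5 nM GALK for 1 h at RT. Kinase-Glo Plus then converted the remaining ATP into a luminescent signal.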
USP2a block = inhibitors of human ubiquitin-specific protease USP2a; O75604; USP2 core, Ub-CHOP2 coupled fluorogenic reporter, 485/531; Potency, µM (titrated, usually from 38.3 µM), without a hit: top-dose activity change, negative = inhibition, most hits filed as inhibitors; actives 0.01% (n = 330,000);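 also: potency is read from the fitted curve at half-maximal effect; plate controls were DMSO wells for no effect and full inhibition by NEM control for full effect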
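Deubiquitinase activity read as fluorescence (485/531 nm) after Ub-CHOP2 cleavage activates the enterokinase reporter on its substrate; USP2 core 10nM, Ub-CHOP2 and substrate 25nM each, 30min compound preincubation then 60min RT; data normalized to NEM, curves fitted.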
VDR inh = vitamin D3 receptor (human) inhibition. P11473. actives 0.93% (n = 400,000). VDR-SRC2-3 peptide fluorescence polarization, 2 h. Potency, µM, for the others: max response, negative = inhibition, most hits filed as inhibitors; also: potency is read from the fitted curve at half-maximal effect
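Compounds are added to VDR with labelled SRC2-3 coactivator peptide and held 2 h at room temperature. Inhibition of the VDR–peptide interaction is then read as a change in fluorescence polarization.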
USP1 inh = inhibitors of human USP1/UAF1 deubiquitinase; O94782; recombinant USP1/UAF1, Ub-Rhodamine cleavage fluorescence; Potency, µM (series often up to 57.1 µM), for inactives: at the highest dose activity change, negative = inhibition, most hits filed as inhibitors; actives 0.23% (n = 390,000); AID 743255; also: potency is read from the fitted curve at half-maximal effect; nearly all actives have a fitted effect of over 60% in size
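USP1/UAF1 complex at 1 nM was preincubated with compound for 15 min at room temperature, then Ub-Rho substrate (150nM final) was added. Fluorescence (480/540 nm) was read kinetically, 6 reads every 60 seconds.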
Coupling enz = counter-screen for Giardia aldolase inhibitors: coupling enzyme system. coupling enzyme system counterscreen, AmpLite Red fluorescence. activity change, negative = inhibition, % at 58.2 µM, hits read low. actives 0.67% (n = 290,000); in the data active = activity change below about -30%
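Activity here indicates interference with the coupling reaction, not aldolase inhibition. Compounds at 57.5 uM final met coupling enzymes for 10 min at RT; substrate and AmpLite Red detection followed, with a 525/598 nm fluorescence read after 20 min.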
PLK1 PBD inh = inhibitors of human PLK1 polo-box domain binding; P53350; Plk1 PBD binding of FITC phosphopeptide, fluorescence polarization; Potency, µM, without a hit: max response, negative = inhibition, hits mostly inhibitors; actives 2.8% (n = 360,000); also: potency is read from the fitted curve at half-maximal effect; series mostly up to about 57 µM; nearly all actives have a fitted effect of over 65% in size
Active calls of the source: *; ? = inconclusive; . = no result given. Hits are enriched below; roughly 3.2% of the tested compounds scored in any of these assays. Unless noted, calls follow the shape of the dose curve; as a rule, active = well fitted curve in the direction sought with a large enough effect; inconclusive = small, poorly fitted or top-dose-only effect, or another doubt; inactive = no such curve, though single readings can be large; an effect the other way counts as inactive or inconclusive. Unless noted, % is scaled to controls: 0 for no effect and ±100 for the full control effect.

SMILES	GALK inh	USP2a block	VDR inh	USP1 inh	Coupling enz	PLK1 PBD inh
C[C@H]1CN([C@@H](C)CO)S(=O)(=O)c2ccc(Br)cc2O[C@H]1CN(C)S(=O)(=O)c1ccccc1	.	.	.	-19%	.	6%
O=C(C#Cc1ccccc1)c1ccc([N+](=O)[O-])cc1	0%	4%	14µM*	-21%	0	0.47µM*
CC1CCCN(C(=O)CN2CCN(C(=O)c3ccco3)CC2)C1 (stereo unspecified)	-2%	1%	16%	-7%	1	-13%
Cc1cc(/C=N/NC(=O)c2cccc(N(C)C)c2)c(C)n1-c1cc(C(=O)O)cc(C(=O)O)c1	-2%	0%	28%	3%	0	?
CN(C)Cc1cc(CN(C)C)c(O)c(CCc2ccccc2)n1	1%	-2%	14%	-24%	0	?
CO[C@]1(NC(=O)CSCC#N)C(=O)N2C(C(=O)O)=C(CSc3nnnn3C)CS[C@H]21	.	.	?	.	-6	.
O=C(CNS(=O)(=O)c1ccc(Br)s1)NC1CCCc2ccccc21 (stereo unspecified)	.	1%	-26%	-21%	7	1%
Cc1cc(C)c(C#N)c(SCC(=O)N(C)C2CCCCC2)n1	-1%	-2%	-19%	-15%	7	-17%
Cc1cc(C)n(C(=O)CCCCCCCC(=O)n2nc(C)cc2C)n1	-4%	1%	-9%	1%	1	4%
CCC1C(=O)N=C(SCC(=O)Nc2cccc3ccccc23)NC1=O (stereo unspecified)	-2%	0%	-12%	1%	1	-23%
CNc1oc(Cc2ccccc2)nc1S(=O)(=O)c1ccccc1	0%	2%	-25%	-7%	12	2.7µM*
c1ccc(CNc2nc(NCc3ccco3)nc(N3CCOCC3)n2)cc1	4%	-1%	-7%	-26%	2	30µM*
CC(C)Cc1nnc(NC(=O)CCC(=O)Nc2ccc(F)cc2)s1	3%	-2%	-1%	0%	3	-4%
COC(=O)C1=C(C(=O)OC)C(c2cc(Cl)ccc2O)c2sc(=O)[nH]c2S1 (stereo unspecified)	0%	1%	?	-9%	.	9.5µM*
O=C(O)c1ccc2c(=O)n(Cc3ccccc3)c(SCc3ccc([N+](=O)[O-])cc3)nc2c1	.	3%	79µM*	-18%	21	?
CCOC(=O)c1ccc(NC(=O)c2cccc(S(=O)(=O)N3c4ccccc4CC3C)c2)s1 (stereo unspecified)	1%	1%	-13%	-22%	-5	-3%
CC1(C(=O)OCC(=O)Nc2ccc(C(N)=O)cc2)CC1(Cl)Cl (stereo unspecified)	0%	-1%	0%	-22%	-1	4%
CCCc1nc2ccc(NC(=O)c3cccs3)cc2c(=O)n1Cc1ccccc1Cl	1%	4%	?	-21%	-2	30µM*
COc1ccc(NC(=O)C(Cl)=C(Cl)Cl)cn1	1%	4%	-20%	-17%	-2	1%
CC(C)(C)CNC(=O)C1(C)CCN1C(=O)Cc1ccc(-c2ccccc2)cc1 (stereo unspecified)	.	.	.	.	.	-2%
O=C(O)c1ccc(-c2ncc[nH]2)cc1	8%	1%	45µM*	-1%	-1	?
C/C=C/C=C/C(=O)N1CC2(CC(c3cccc(NC(=O)CCCCC)c3)=NO2)C[C@H]1C(N)=O (stereo partly specified)	3%	8%	79µM*	-11%	-1	-29%
OCCC1CN(Cc2ccccc2O)CCN1CCCc1ccccc1 (stereo unspecified)	2%	-1%	0%	6%	-1	-6%
COc1ccc(CNC(=O)c2ccc3c(c2)N(Cc2ccccc2)CCS3)cc1	.	.	-1%	?	.	.
CCCCCCn1nc(C(=O)OCC(=O)c2c(N)n(C)c(=O)n(C)c2=O)c2ccccc2c1=O	1%	0%	-3%	-26%	-2	7%
SMILES	GALK inh	USP2a block	VDR inh	USP1 inh	Coupling enz	PLK1 PBD inh
CC(C)CC(=O)Nc1nnc(CCc2ccccc2)s1	2%	1%	-7%	-19%	3	4%
COCCCN1CC23C=CC(O2)C(C(=O)O)C3C1=O (stereo unspecified)	2%	1%	?	4%	0	27µM*
CC1(C)C2CCC1(C)C(OC(=O)C[n+]1ccccc1N)C2 (stereo unspecified)	-2%	4%	-11%	-19%	2	0%
O=C(O)c1cccc(S(=O)(=O)N2CCC(Cc3ccccc3)CC2)c1	-14%	-1%	-7%	-20%	15	-15%
N=c1n(CCN2CCOCC2)c2ccccc2n1CC(=O)c1ccc(Cl)c(Cl)c1	0%	-1%	6%	-22%	-31*	-3%
Nc1sc(Cc2ccccc2)cc1C(=O)NC1CCCCC1	.	.	.	.	.	27µM*
CCN1C(=O)/C(=C\N(C)C)S/C1=N\S(=O)(=O)c1ccccc1	-3%	3%	-13%	-3%	0	?
O=C(Nc1ccc2c(c1)nc1n2CCN(Cc2ccccc2)C1)NC1CCCCC1	4%	-6%	-7%	-6%	-37*	-18%
COc1cc(/C=C2\SC(c3ccccc3)=NC2=O)cc(Cl)c1O	15%	-18%	?	?	1	11µM*
N=C1CCC(=N)c2c1c(O)c1ccccc1c2O	-1%	22%	?	25µM*	-32*	?
CN(C)c1cccc(C(=O)NCc2ccc(Cl)cc2)c1	-2%	0%	-11%	-14%	1	19µM*
c1ccc(-c2nnc3sc(-c4ccncc4)nn23)cc1	0%	-1%	-20%	7%	2	?
O=C1N/C(=C\c2ccc(O)cc2)C(=O)c2ccccc21	0%	-1%	?	28µM*	-31*	-15%
Nc1c(C(=O)NCc2ccco2)c2nc3ccccc3nc2n1CCc1ccccc1	.	-1%	-6%	-26%	-34*	-8%
CC1CC(=O)Nc2ccccc2N1S(=O)(=O)c1ccccc1 (stereo unspecified)	0%	4%	?	-18%	-4	27µM*
